In the supplement of paper PMC10849652:
Targets with a hit are over-represented here; the source holds about 7,900 in all. About 0.6% of all pairs of compound and target were hits.

Key:
Assay in all cases: log2 fold change, soluble protein after heating vs DMSO (PISA); higher = thermal stabilisation; K562 cells, 10 uM, 30 min; active = over 0.2 and 3.5 SD of the protein, either way, in both replicates (recomputed)
erlotinib = compound: C#Cc1cccc(Nc2ncnc3cc(OCCOC)c(OCCOC)cc23)c1 [erlotinib]
Outline: (§1)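 K562 cells at 2×10^6 cells/mL were treated with 10 μM compound for 30 min. Aliquots were heated for 3 min across 48°C-58°C, pooled, and extracted in PBS with 0.5% NP-40 at 4°C; soluble protein was the supernatant after 21,000xg for 90 min. Soluble protein was quantified by TMTpro 16plex LC-MS/MS with channel sums equalised, and reported as log2 fold change in thermal stability against DMSO controls, with values from duplicates.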

[1] = compound: C/C(=N\NC(=O)C1=CC(=CC=C1)S(=O)(=O)N2CCOCC2)/C3=C(C=CC(=C3)Cl)O
Outline: as §1

[2] = compound: C1=CC(=C(C=C1Cl)C2=NC3=NC=CN=C3C(=N2)NC4=CC=NC=C4)F
Outline: as §1

[3] = compound: C1=CC(=CC=C1C2=NC3=C(N2)C=C(C=C3)C(=O)N)OC4=CC=C(C=C4)Cl
Outline: as §1

[4] = compound: C1=CC2=C(C=CC(=C2)/C=C\3/C(=O)NC(=NCC4=CC=CS4)S3)N=C1
Outline: as §1

[5] = compound: C1=CC2=NC=CN=C2C=C1/C=C/3\C(=O)NC(=O)S3
Outline: as §1

[6] = compound: C1=CC=C(C=C1)C2=NC(=C(N2)C3=CC=NC=C3)C4=CC(=C(C=C4)Cl)O
Outline: as §1

[7] = compound: C1=CC=C2C(=C1)C3=NNC4=CC=CC(=C43)C2=O
Outline: as §1

[8] = compound: C1CCN(C1)C(=O)NC2=CC=CC(=C2)NC3=NC=C(C(=N3)NCCC4=CN=CN4)Br
Outline: as §1

[9] = compound: C1CN(CCC1(CC2=CC=C(C=C2)Cl)N)C3=NC=NC4=C3C=CN4
Outline: as §1

IRAK-1-4 Inhibitor I = compound: C1COCCN1CCN2C3=CC=CC=C3N=C2NC(=O)C4=CC(=CC=C4)[N+](=O)[O-] [IRAK-1-4 Inhibitor I]
Outline: as §1

ibrutinib = compound: C=CC(=O)N1CCC[C@@H](n2nc(-c3ccc(Oc4ccccc4)cc3)c3c(N)ncnc32)C1 [ibrutinib]
Outline: as §1

[10] = compound: CC(=O)c1cnc2ccc(-c3cc(Cl)c(O)c(Cl)c3)nc2c1N[C@H]1CC[C@H](CN(C)C)CC1
Outline: as §1

ralimetinib = compound: CC(C)(C)Cn1c(N)nc2ccc(-c3[nH]c(C(C)(C)C)nc3-c3ccc(F)cc3)nc21 [ralimetinib]
Outline: as §1

[11] = compound: CC(C)(O)CC(=O)NCCn1ccc2ncnc(Nc3ccc(Oc4cccc(C(F)(F)F)c4)c(Cl)c3)c21
Outline: as §1

[12] = compound: CC(C)C1=C2N=C(C=C(N2N=C1)NCC3=CC=CC=C3)NCCCCCCN
Outline: as §1

[13] = compound: CC(C)C[C@@H](C=O)NC(=O)[C@H](CC(C)C)NC(=O)[C@H](CC(C)C)NC(=O)OCc1ccccc1
Outline: as §1

pinometostat = compound: CC(C)N(C[C@H]1O[C@@H](n2cnc3c(N)ncnc32)[C@H](O)[C@@H]1O)[C@H]1C[C@@H](CCc2nc3cc(C(C)(C)C)ccc3[nH]2)C1 [pinometostat]
Outline: as §1

[14] = compound: CC1=C(C(CC(=O)N1)C2=CC=C(C=C2)C(F)(F)F)C(=O)NC3=C(C=C4C(=C3)C=NN4)F
Outline: as §1

[15] = compound: CC1=C(C2=C(C=C1)C(=O)C3=CC=CC=C3N2CCCN)C
Outline: as §1

Measured: log2 fold change

CHKA (UniProt P35790)
inactive: erlotinib 0.012 | [1] -0.008 | [2] 0.036 | [3] -0.018 | [4] 0.001 | [5] -0.119 | [6] 0.069 | [7] -0.188 | [8] 0.005 | [9] -0.021 | IRAK-1-4 Inhibitor I -0.034 | ibrutinib 0 | [10] 0.085 | ralimetinib 0.006 | [11] 0.057 | [12] 0.113 | [13] 0.019 | pinometostat 0.088 | [14] -0.061 | [15] 0.079

CHCHD4 isoform 2 (UniProt Q8N4Q1)
UniProt Q8N4Q1, sequence (Q8N4Q1 whole entry, looked up): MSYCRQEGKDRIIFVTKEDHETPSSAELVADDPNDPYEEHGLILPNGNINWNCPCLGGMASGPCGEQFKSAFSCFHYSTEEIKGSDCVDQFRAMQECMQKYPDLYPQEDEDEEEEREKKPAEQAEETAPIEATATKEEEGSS
inactive: erlotinib -0.071 | [1] 0.102 | [2] -0.045 | [3] -0.036 | [4] -0.067 | [5] 0.012 | [6] -0.022 | [7] 0.053 | [8] -0.678 | [9] 0.177 | IRAK-1-4 Inhibitor I 0.056 | ibrutinib 0.003 | [10] 0.096 | ralimetinib -0.003 | [11] 0.002 | [12] 0.075 | [13] 0.03 | pinometostat -0.024 | [14] -0.011 | [15] -0.18

CDC42SE1 (UniProt Q9NRR8)
UniProt Q9NRR8, sequence (Q9NRR8 whole entry, looked up): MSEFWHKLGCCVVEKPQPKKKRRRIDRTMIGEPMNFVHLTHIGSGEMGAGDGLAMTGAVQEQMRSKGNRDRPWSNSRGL
inactive: erlotinib 0.078 | [1] 0.041 | [2] -0.005 | [3] 0.014 | [4] 0.021 | [5] 0 | [6] -0.009 | [7] -0.207 | [8] 0.023 | [9] -0.012 | IRAK-1-4 Inhibitor I 0.066 | ibrutinib 0.049 | [10] -0.004 | ralimetinib 0.021 | [11] 0.042 | [12] -0.111 | [13] 0.074 | pinometostat 0.11 | [14] 0.282 | [15] 0.015

CDC42EP1 (UniProt Q00587)
UniProt Q00587, sequence (Q00587 whole entry, looked up): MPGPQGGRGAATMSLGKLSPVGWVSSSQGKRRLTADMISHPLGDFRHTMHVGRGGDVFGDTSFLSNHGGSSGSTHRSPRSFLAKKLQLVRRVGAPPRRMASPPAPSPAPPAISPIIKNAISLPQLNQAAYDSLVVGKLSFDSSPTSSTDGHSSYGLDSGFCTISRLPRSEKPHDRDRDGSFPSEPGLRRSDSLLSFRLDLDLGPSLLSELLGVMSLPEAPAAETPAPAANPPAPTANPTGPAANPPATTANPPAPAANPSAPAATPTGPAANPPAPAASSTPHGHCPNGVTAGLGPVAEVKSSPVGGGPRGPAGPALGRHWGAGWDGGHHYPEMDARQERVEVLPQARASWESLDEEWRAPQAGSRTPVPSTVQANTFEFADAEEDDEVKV
inactive: erlotinib 0.09 | [1] 0.063 | [2] 0.006 | [3] 0.115 | [4] 0.136 | [5] -0.011 | [6] -0.005 | [7] -0.086 | [8] -0.133 | [9] -0.001 | IRAK-1-4 Inhibitor I 0.097 | ibrutinib 0.086 | ralimetinib 0.076 | [11] -0.104 | [13] -0.009 | pinometostat -0.043 | [14] -0.054 | [15] -0.055
active: [10] -0.527 | [12] -0.43

CDK11B (UniProt P21127)
active: [10] 2.34 | [15] -0.366
inactive: erlotinib 0.044 | [1] 0.006 | [2] -0.139 | [3] 0.063 | [4] 0.035 | [5] -0.033 | [6] -0.042 | [7] -0.049 | [8] -0.033 | [9] -0.058 | IRAK-1-4 Inhibitor I -0.151 | ibrutinib -0.026 | ralimetinib 0.04 | [11] -0.006 | [12] -0.116 | [13] 0.076 | pinometostat -0.11 | [14] -0.009

CTBS (UniProt Q01459)
inactive: erlotinib 0.037 | [1] -0.008 | [2] -0.1 | [3] -0.023 | [4] 0.039 | [5] 0.013 | [6] -0.089 | [7] -0.002 | [8] -0.083 | [9] 0.048 | IRAK-1-4 Inhibitor I 0.073 | ibrutinib 0.067 | [10] -0.082 | ralimetinib -0.035 | [11] 0.018 | [12] -0.151 | [13] -0.028 | pinometostat -0.009 | [14] 0.1 | [15] -0.061

CCNK isoform 4 (UniProt O75909)
UniProt O75909, sequence (O75909 whole entry, looked up): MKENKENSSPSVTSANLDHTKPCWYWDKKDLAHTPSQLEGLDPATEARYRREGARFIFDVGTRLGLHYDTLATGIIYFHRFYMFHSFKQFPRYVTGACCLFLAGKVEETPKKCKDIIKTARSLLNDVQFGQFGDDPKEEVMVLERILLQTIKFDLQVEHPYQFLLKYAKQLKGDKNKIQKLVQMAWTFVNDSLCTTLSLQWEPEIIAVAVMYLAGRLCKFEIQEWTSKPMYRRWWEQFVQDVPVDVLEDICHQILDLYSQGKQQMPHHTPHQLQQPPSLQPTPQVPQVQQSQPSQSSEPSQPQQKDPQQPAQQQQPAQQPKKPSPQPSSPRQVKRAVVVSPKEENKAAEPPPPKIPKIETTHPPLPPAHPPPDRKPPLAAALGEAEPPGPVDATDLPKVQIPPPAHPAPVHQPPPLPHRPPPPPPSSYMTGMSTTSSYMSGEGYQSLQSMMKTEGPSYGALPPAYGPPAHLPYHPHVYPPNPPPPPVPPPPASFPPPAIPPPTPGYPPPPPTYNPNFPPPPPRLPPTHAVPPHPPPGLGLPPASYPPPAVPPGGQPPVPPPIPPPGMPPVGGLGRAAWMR
inactive: erlotinib 0.079 | [1] 0.006 | [2] -0.138 | [3] -0.016 | [4] -0.126 | [5] -0.013 | [6] -0.068 | [7] -0.077 | [8] 0.047 | [9] -0.126 | IRAK-1-4 Inhibitor I -0.143 | ibrutinib 0.02 | [10] -0.058 | ralimetinib 0.031 | [11] -0.007 | [12] -0.008 | [13] 0.045 | pinometostat 0.15 | [14] -0.046 | [15] -0.047

CAD (UniProt P27708)
inactive: erlotinib -0.083 | [1] 0.042 | [2] -0.014 | [3] -0.003 | [4] 0.125 | [5] -0.011 | [6] 0.057 | [7] -0.063 | [8] 0.013 | [9] 0.046 | IRAK-1-4 Inhibitor I -0.064 | ibrutinib 0.008 | ralimetinib -0.06 | [11] -0.168 | [12] 0.029 | [13] 0.021 | pinometostat 0.028 | [14] 0.03
active: [10] -0.402 | [15] 0.272

CDC26 (UniProt Q8NHZ8)
UniProt Q8NHZ8, sequence (Q8NHZ8 whole entry, looked up): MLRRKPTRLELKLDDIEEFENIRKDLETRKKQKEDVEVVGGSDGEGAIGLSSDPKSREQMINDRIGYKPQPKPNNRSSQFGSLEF
active: [4] -0.542
inactive: erlotinib -0.096 | [1] 0.16 | [2] -0.046 | [3] 0.034 | [5] 0.025 | [6] 0.355 | [7] 0.037 | [8] -0.137 | [9] -0.022 | IRAK-1-4 Inhibitor I -0.014 | ibrutinib -0.003 | [10] 0.099 | ralimetinib 0.188 | [11] 0.007 | [12] -0.01 | [13] -0.04 | pinometostat -0.128 | [14] 0.005 | [15] 0.049

CKB (UniProt P12277)
inactive: erlotinib 0.011 | [1] 0.045 | [2] 0.052 | [3] 0.035 | [4] 0.018 | [5] -0.038 | [6] 0.01 | [7] 0.065 | [8] 0.022 | [9] 0.027 | IRAK-1-4 Inhibitor I 0.014 | ibrutinib -0.024 | [10] -0.009 | ralimetinib -0.01 | [11] -0.077 | [12] -0.045 | [13] 0.021 | pinometostat -0.02 | [14] -0.014 | [15] 0.059

CREB3L2 (UniProt Q70SY1)
UniProt Q70SY1, sequence (Q70SY1 whole entry, looked up): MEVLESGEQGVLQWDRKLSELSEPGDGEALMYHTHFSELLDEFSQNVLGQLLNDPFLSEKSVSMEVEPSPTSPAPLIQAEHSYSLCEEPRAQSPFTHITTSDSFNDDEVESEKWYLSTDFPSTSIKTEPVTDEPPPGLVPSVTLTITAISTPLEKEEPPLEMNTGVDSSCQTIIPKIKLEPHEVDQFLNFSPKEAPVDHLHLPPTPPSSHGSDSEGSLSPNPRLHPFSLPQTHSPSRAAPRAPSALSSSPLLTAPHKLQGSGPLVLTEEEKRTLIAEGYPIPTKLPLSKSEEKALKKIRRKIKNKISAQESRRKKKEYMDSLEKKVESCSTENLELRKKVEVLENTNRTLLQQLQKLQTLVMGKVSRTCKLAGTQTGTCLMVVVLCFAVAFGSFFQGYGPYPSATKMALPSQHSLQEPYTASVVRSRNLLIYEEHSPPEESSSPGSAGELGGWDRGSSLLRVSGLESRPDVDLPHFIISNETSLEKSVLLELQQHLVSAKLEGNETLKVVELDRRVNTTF
inactive: erlotinib 0.424 | [1] 0.104 | [2] 0.057 | [3] -0.264 | [4] 0.113 | [5] -0.174 | [6] -0.1 | [7] -0.045 | [8] -0.206 | [9] 0.173 | IRAK-1-4 Inhibitor I 0.055 | ibrutinib 0.168 | [10] -0.108 | ralimetinib -0.01 | [11] -0.08 | [12] 0.322 | [13] 0.607 | pinometostat -0.193 | [14] -0.058 | [15] 0.074

CERT isoform 3 (UniProt Q9Y5P4)
UniProt Q9Y5P4, sequence (Q9Y5P4 whole entry, looked up): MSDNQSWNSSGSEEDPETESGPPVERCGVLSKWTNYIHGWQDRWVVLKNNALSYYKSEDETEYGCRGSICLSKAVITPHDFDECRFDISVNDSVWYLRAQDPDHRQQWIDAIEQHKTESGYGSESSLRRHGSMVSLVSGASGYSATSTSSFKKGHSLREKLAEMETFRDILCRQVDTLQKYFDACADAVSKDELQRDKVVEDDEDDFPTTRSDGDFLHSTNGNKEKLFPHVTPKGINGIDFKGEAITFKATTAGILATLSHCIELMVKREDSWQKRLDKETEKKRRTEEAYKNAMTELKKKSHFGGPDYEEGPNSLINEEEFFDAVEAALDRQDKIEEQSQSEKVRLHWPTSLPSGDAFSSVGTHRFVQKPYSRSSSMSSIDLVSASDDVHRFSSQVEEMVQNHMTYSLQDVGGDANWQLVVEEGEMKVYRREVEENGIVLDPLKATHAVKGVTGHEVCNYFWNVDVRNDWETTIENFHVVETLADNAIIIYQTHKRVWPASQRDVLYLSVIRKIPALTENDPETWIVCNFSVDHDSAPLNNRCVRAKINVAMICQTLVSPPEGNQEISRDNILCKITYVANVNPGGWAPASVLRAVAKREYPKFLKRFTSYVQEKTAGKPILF
active: [10] -0.382
inactive: erlotinib 0.05 | [1] 0.083 | [2] 0.018 | [3] -0.009 | [4] 0.039 | [5] 0.005 | [6] 0.044 | [7] 0 | [8] -0.054 | [9] -0.007 | IRAK-1-4 Inhibitor I -0.052 | ibrutinib 0.017 | ralimetinib 0.038 | [11] 0.166 | [12] 0.103 | [13] 0.005 | pinometostat 0.026 | [14] -0.048 | [15] -0.033

CASC3 (UniProt O15234)
UniProt O15234, sequence (O15234 whole entry, looked up): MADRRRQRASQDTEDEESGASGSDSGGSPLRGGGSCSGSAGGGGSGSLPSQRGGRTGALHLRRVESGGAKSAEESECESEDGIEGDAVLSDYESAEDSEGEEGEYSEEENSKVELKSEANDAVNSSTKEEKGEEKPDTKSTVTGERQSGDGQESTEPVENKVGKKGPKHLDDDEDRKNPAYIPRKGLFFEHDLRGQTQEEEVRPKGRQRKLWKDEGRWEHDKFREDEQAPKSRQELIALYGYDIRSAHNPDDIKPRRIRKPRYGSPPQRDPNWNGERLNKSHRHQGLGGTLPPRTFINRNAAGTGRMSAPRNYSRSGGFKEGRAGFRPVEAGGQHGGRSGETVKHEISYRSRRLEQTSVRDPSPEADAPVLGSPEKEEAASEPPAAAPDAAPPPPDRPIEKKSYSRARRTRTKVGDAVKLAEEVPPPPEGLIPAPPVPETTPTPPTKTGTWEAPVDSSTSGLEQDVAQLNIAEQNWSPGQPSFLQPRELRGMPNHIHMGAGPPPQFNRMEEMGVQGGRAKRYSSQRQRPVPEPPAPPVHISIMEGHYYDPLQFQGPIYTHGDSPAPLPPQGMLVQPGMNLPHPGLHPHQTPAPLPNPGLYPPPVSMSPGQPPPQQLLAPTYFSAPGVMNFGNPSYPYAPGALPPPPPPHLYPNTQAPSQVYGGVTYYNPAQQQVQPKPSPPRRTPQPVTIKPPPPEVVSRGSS
inactive: erlotinib -0.084 | [1] -0.166 | [2] -0.066 | [3] 0.068 | [4] 0 | [5] -0.047 | [6] 0.023 | [7] -0.29 | [8] 0.089 | [9] 0.022 | IRAK-1-4 Inhibitor I -0.014 | ibrutinib 0.1 | ralimetinib 0.07 | [11] -0.023 | [12] 0.411 | [13] -0.036 | pinometostat -0.005 | [14] 0.012 | [15] 0.206
active: [10] 0.582

CDC123 (UniProt O75794)
UniProt O75794, sequence (O75794 whole entry, looked up): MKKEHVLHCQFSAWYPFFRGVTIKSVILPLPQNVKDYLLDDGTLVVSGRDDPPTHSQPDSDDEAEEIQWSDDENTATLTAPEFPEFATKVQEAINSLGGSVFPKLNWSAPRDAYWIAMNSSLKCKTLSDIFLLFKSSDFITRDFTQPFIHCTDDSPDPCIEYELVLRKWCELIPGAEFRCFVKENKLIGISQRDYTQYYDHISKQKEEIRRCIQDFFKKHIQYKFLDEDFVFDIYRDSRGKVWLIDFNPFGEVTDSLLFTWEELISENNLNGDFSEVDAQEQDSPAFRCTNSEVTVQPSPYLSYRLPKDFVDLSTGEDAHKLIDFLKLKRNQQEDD
inactive: erlotinib -0.039 | [1] 0.038 | [2] 0.011 | [3] 0.036 | [4] -0.021 | [5] 0.032 | [6] 0.048 | [7] -0.001 | [8] -0.001 | [9] 0.023 | IRAK-1-4 Inhibitor I -0.023 | ibrutinib -0.009 | [10] -0.026 | ralimetinib -0.015 | [11] -0.088 | [12] -0.05 | [13] 0.037 | pinometostat -0.009 | [14] 0 | [15] 0.001

CDK5RAP1 (UniProt Q96SZ6)
inactive: erlotinib 0.076 | [2] 0.046 | [3] -0.025 | [4] 0.134 | [5] -0.03 | [6] 0.069 | [7] 0.078 | [8] 0.072 | [9] -0.029 | IRAK-1-4 Inhibitor I -0.067 | ibrutinib 0.018 | [10] 0.111 | ralimetinib -0.057 | [11] -0.055 | [12] -0.066 | [13] -0.015 | pinometostat 0.025 | [14] -0.038 | [15] 0.099
active: [1] -0.555

CDK12 (UniProt Q9NYV4)
UniProt Q9NYV4, sequence (Q9NYV4 whole entry, looked up): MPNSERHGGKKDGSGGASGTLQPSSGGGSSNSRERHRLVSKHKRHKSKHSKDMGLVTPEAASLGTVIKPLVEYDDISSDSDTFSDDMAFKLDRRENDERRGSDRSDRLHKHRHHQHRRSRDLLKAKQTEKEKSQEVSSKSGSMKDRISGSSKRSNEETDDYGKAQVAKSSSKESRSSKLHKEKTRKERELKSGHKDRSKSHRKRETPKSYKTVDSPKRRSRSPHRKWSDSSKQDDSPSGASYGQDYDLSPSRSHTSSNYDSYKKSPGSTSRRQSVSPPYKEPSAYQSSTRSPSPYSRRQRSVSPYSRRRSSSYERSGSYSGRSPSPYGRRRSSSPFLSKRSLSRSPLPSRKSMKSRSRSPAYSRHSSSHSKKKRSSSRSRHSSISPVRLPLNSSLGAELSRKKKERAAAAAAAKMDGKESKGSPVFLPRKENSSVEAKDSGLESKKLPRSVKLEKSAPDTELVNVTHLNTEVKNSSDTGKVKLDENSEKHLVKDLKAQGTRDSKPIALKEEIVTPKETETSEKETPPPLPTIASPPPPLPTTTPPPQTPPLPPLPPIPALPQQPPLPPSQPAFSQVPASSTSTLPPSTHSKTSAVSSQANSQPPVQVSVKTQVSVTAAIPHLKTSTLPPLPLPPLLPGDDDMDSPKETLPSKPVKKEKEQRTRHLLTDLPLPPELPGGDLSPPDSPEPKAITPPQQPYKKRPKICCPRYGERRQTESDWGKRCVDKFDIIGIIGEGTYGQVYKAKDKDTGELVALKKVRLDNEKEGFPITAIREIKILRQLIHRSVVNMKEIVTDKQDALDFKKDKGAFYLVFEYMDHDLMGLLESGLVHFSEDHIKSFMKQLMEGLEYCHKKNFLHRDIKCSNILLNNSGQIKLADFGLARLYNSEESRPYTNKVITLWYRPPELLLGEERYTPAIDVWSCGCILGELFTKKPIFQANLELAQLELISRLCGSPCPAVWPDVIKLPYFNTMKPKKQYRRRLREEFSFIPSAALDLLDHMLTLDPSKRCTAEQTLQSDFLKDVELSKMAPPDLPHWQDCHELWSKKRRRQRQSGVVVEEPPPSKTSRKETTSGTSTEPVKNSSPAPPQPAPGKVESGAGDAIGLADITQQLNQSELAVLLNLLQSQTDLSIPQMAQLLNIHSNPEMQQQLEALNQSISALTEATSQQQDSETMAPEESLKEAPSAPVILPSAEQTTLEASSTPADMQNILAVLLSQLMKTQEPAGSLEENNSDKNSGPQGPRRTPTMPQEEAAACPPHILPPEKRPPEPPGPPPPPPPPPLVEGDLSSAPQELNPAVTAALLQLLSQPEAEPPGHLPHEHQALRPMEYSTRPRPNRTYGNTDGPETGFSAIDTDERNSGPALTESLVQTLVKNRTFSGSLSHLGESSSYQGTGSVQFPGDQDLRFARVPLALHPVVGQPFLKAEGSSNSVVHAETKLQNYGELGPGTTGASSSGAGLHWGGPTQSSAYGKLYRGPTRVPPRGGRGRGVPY
inactive: erlotinib -0.049 | [1] 0.001 | [2] -0.44 | [3] 0.076 | [4] -0.06 | [5] -0.053 | [6] -0.066 | [7] -0.23 | [8] -0.077 | [9] -0.187 | IRAK-1-4 Inhibitor I -0.179 | ibrutinib 0.008 | [10] -0.566 | ralimetinib 0.138 | [11] 0.067 | [12] -0.211 | [13] 0.006 | pinometostat 0.399 | [14] 0.041 | [15] -0.014
